Rows were chosen to be rich in hits. Some 2.4% of all compounds tested hit in one or more screens of this group.
D2 ag-1: activates the human D2 dopamine receptor; P14416; HEK293 T-REx D2 cells, calcium flux agonist mode; activation, % at 2 µM; hit rate 0.53% among 340,000; AID 485358;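 active means activation over 3 SD above normal in the single-dose calcium agonist read, cut at about 30% in these data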; further: 0% is about no effect
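Agonism is scored from calcium flux in a force-coupled, inducible HEK293 cell line expressing D2, read kinetically for 180 s after compound addition against dopamine controls.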
D2 antag: D2 dopamine receptor (human) antagonism | P14416 | inhibition, % at 10 µM | HEK293 TREx D2 cells, calcium flux, dopamine EC80 | hit rate 2% among 340,000; in the data active means inhibition above about 30%; inactive means below that, where a call was filed; further: 0% is about no effect
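In this primary screen, negative modulation is detected by tracking calcium flux after an EC80 dopamine challenge in inducible HEK293 T-REx D2 cells preexposed to test compound for 180 s.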
D2 PAM-1: human D2 receptor positive allosteric modulation; AID 624464; potentiation, % (no concentration beside the values); hit rate 0.23% among 360,000; DiscoveRx D2 beta-arrestin cells, luminescence, 90 min; 100% = 57 uM dopamine signal; in the data active means potentiation above about 50%; inconclusive means mostly about 30% to 49%
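PathHunter beta-arrestin assay in DiscoveRx D2 cells. Compounds were added with an EC20 of dopamine (50 nM final) for 90 min at 37 deg C. Luminescence was read 1 h after detection reagent, with 57 uM dopamine as the EC100 control.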
D2 ag-2: activates the human D2 dopamine receptor. P14416. DiscoveRx PathHunter D2 beta-arrestin, luminescence, 90 min; 100% = 57 uM dopamine signal. hit rate 0.084% among 360,000. AID 624465. activation, % (no concentration beside the values); in the data active means activation above about 40%; inconclusive means between about 15% and that limit
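DiscoveRx PathHunter D2 beta-arrestin cells (2,100/well) attached overnight, then compound-stimulated 90 min at 37 C in HBSS/10 mM HEPES/0.1% Tween-20 buffer; beta-galactosidase complementation read by luminescence after 1 h at ambient temperature. Dopamine 57 uM final (EC100) as control.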
D2 PAM-2: positively modulates the human D2 dopamine receptor allosterically; P14416; potentiation, % at 10 µM; hit rate 0.34% among 340,000; AID 485347; HEK293 T-REx D2, calcium flux, EC20 dopamine potentiation;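 active means potentiation over 3 SD above the plate norm, cut at about 30% in these data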; further: 0% is about no effect
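Primary screen. Calcium kinetics in induced HEK293 T-REx D2 cells: compound pre-addition 180 s, EC20 dopamine, 180 s more.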
D3 ag: D3 receptor agonism confirmed, beta-arrestin readout; DiscoveRx D3 beta-arrestin cells, luminescence, 90 min; shares compounds with D2 ag-1; hit rate 4% among 2,300; AID 720506; Potency, µM (series often up to 76.9 µM), inactives show top-dose activation, hits mostly activators;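 further: potency means the concentration at half of the fitted maximal effect; 100% = dopamine control response; nearly all actives have a fitted effect of over 70% in size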
Target sequence (P35462 whole entry, looked up): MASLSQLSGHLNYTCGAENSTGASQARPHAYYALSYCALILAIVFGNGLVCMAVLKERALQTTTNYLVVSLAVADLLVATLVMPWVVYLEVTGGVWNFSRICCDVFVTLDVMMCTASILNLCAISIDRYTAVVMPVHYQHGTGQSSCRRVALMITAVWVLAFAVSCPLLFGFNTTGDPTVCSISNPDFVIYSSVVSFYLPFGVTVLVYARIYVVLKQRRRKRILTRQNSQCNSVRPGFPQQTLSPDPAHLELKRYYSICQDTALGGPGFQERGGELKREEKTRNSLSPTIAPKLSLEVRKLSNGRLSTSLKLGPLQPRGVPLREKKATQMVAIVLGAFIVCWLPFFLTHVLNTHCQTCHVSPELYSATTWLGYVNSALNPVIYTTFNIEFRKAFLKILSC
D2 ag-3: activates human D2 dopamine receptor in D3 counterscreen | shares compounds with D2 ag-1 | DiscoveRx PathHunter D2 beta-arrestin, luminescence, 90 min; response scale: percent relative to full dopamine signal | Potency, µM (highest dose often 76.9 µM), for the others: at the highest dose activation, most hits filed as activators | hit rate 5.9% among 2,300; further: potency means the concentration at half of the fitted maximal effect; % of control where 0% means no effect; nearly all actives have a fitted effect of over 70% in size
Numbers without * were called inactive; ? = inconclusive; . = not tested or not shown. Unless noted, the call rests on the fitted dose curve; in most records, active means well fitted activation curve with a large enough effect; inconclusive means small, poorly fitted or top-dose-only effect; inactive means flat fitted curve, though single readings scatter.

SMILES | D2 ag-1 | D2 antag | D2 PAM-1 | D2 ag-2 | D2 PAM-2 | D3 ag | D2 ag-3
Cc1ccc(NC(=O)C(=O)Nc2ccc(C)cn2)nc1 | 0 | -8 | -9 | 0 | 0 | . | .
COc1ccc(C(CC(=O)NCc2ccccc2Cl)N2Cc3ccccc3C2=O)cc1OC (stereo unspecified) | 0 | . | . | . | -9 | . | .
O=C(c1cccs1)N1CCN(Cc2ccncc2)CC1 | 63* | 21 | 3 | 14 | -20 | 13% | ?
O=C(Cn1c(=O)cnc2ccccc21)NNC(=O)c1ccc(Cl)cc1 | . | . | -4 | -2 | . | 1% | -3%
CSc1cccc(NC(=O)C2CCN(S(=O)(=O)c3ccc4c(c3)CCCN4C(=O)C3CCC3)CC2)c1 | 1 | . | . | . | -8 | . | .
COC(=O)c1ccc(NC(=O)CN2CCN(c3ccccc3)CC2)cc1 | 71* | 95* | 13 | ? | -22 | -3% | ?
CCCN(CC(=O)Nc1ccccc1C)C(=O)c1ccc2c(c1)OCO2 | -2 | -9 | -11 | -2 | 8 | -4% | -2%
O=C(CN1CCN(c2ccccn2)CC1)NC1CCCC1 | 24 | 9 | -8 | 7 | -9 | -13% | 11%
Cc1ccc(-c2c(C(=O)N/N=C/c3ccoc3)nnn2-c2nonc2N)cc1 | 1 | 10 | -2 | -2 | 11 | -9% | -4%
COc1ccc(Cn2nnnc2CN2CCc3ccccc3C2)cc1 | 57* | 34* | 11 | ? | -11 | 6% | ?
COc1cc(OC)cc(C(=O)NC(=S)Nc2nc(-c3cc4ccccc4o3)cs2)c1 | 0 | -2 | -25 | -2 | -9 | . | .
CN(c1ccc(C(=O)N2CCN(Cc3ccccc3)CC2)cc1)S(=O)(=O)c1ccc(Cl)cc1 | 65* | 90* | -16 | ? | -25 | 4% | ?
C/C(=N\OC(=O)c1c(-c2ccccc2Cl)noc1C)c1ccncc1 | 0 | 3 | -7 | -4 | -4 | . | .
O=C(c1cccs1)N1CCN(Cc2cccnc2)CC1 | 60* | 59* | 14 | ? | -6 | -1% | ?
Cc1ccc(COc2coc(CN3CCN(C(=O)c4ccco4)CC3)cc2=O)cc1 | 24 | -5 | -12 | 3 | 9 | . | .
COc1cc(C(CC(=O)Nc2cccc(C(C)=O)c2)N2Cc3ccccc3C2=O)cc(OC)c1OC (stereo unspecified) | 0 | . | . | . | -6 | . | .
CC(C)N(Cc1ccccc1)C(=O)COC(=O)C1CCN(c2ccc(C(F)(F)F)cn2)CC1 | 1 | 3 | -6 | -5 | -11 | . | .
CN(C)S(=O)(=O)c1cc(NC(=O)CN2CCN(c3ccccc3F)CC2)ccc1Cl | 54* | 53* | 5 | ? | -11 | ? | ?
CCOc1ccc(C2c3c(oc4ccccc4c3=O)C(=O)N2CCCN2CCOCC2)cc1 (stereo unspecified) | 0 | -4 | -5 | 0 | 27 | . | .
Cc1ccccc1Cn1c(C)c(CNCCCc2ccccc2)c(C(=O)O)c1C | 0 | . | . | . | 1 | . | .
CCOC(=O)c1c(C)oc2ncnc(Nc3ccc(F)cc3Cl)c12 | -1 | . | . | . | 2 | . | .
COc1ccc(S(=O)(=O)N2CCC(N3CCN(Cc4ccccc4)CC3)CC2)cc1 | 77* | 74* | -2 | 14 | -20 | -9% | 27%
O=C(C1CC1)N1CCc2cc(Br)cc(S(=O)(=O)N3CCN(c4ccccc4)CC3)c21 | 1 | . | . | . | -2 | . | .
CCCCN(CC)CCCNC(=O)CC1Oc2ccccc2NC1=O (stereo unspecified) | 81* | 87* | ? | 53* | -18 | ? | 50µM*
Cc1cc(NC(=O)N2CCC(CN3CCOCC3)CC2)ccc1Br | -1 | . | . | . | 2 | . | .
Cc1ccc2c(c1)cc(CN(Cc1ccco1)C(=O)COc1ccccc1)c1nnnn12 | 2 | 23 | -17 | -1 | -1 | . | .
COC(=O)C(NC(=O)c1ccco1)(Nc1cc(C)ccn1)C(F)(F)F (stereo unspecified) | 0 | -10 | -2 | 3 | 8 | . | .
O=C(c1cc(-c2ccco2)on1)N1CCN(c2ccccc2)CC1 | 45* | 0 | -4 | 0 | -14 | -5% | 0%
Cc1ccc(Cn2c(=O)c3ccccc3n3c(CCC(=O)NCCN4CCOCC4)nnc23)cc1 | 63* | -11 | -8 | 5 | -27 | -8% | -1%
